Compound activity from PubChem BioAssay.
An excerpt weighted towards active compounds, which were near 2.1% of everything screened.
Abeta yeast res – qHTS for compounds that reverse cellular toxicity of Amyloid beta (A-beta) peptide in yeast: Primary Screen | yeast expressing A-beta42, growth rescue, OD600, 48 h; response scale: 0% DMSO, 100% iron-clioquinol control | Potency, µM (highest dose often 46.1 µM), hits mostly activators | hit rate 0.063% among 410,000; further: nearly all actives have a fitted effect of over 55% in size
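Yeast growth medium received pinned compounds, then yeast cells expressing toxic A-beta were added; plates incubated at 30 C for 48 hr. Growth read as absorbance at 600 nm, normalized to DMSO and equimolar FeCl3 plus clioquinol controls.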
FUS yeast rescue – qHTS for Suppressors of FUS Proteinopathy: Primary screen using FUS-linked yeast assay. S. cerevisiae FUS-expressing, growth rescue, OD600, 24 h. Potency, µM (doses to about 76.6 µM), actives largely listed as activators. hit rate 0.24% among 390,000. AID 1347120, 2019;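 further: plate controls were DMSO vehicle for no effect and reference control for full effect; nearly all actives have a fitted effect of over 55% in size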
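Read-out: OD at 600 nm after 24hr at 30C, reporting rescue of FUS-induced yeast toxicity. Cells at OD 0.005 in galactose (2%) minimal medium; compounds tested in a dilution series; CP55940 titration from 92uM final as control.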
aSyn rescue – qHTS of alpha-syn Inhibitors; Yeast expressing alpha-synuclein, growth rescue, BacTiter-Glo, 24 h; Potency, µM (highest dose often 46.1 µM), for the others: at the top dose growth rescue (activation), most hits filed as activators; hit rate 0.14% among 370,000; further: % of control where 0% means no effect; nearly all actives have a fitted effect of over 65% in size
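Screening used galactose-induced yeast with toxic alpha-synuclein levels, exposed to compound for 24 hr at 30 deg C. Cell growth, read with BacTiter-Glo luminescence, gave the measured signal.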
TDP-43 yeast inh – qHTS of TDP-43 Inhibitors; TDP-43 expressing yeast growth rescue, BacTiter-Glo, 24 h; hit rate 1.8% among 410,000; AID 652104, 2013; Potency, µM (top dose mostly 46.1 µM), without a hit: at the highest dose growth rescue (activation), actives largely listed as activators; further: % of control where 0% means no effect; nearly all actives have a fitted effect of over 50% in size
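Galactose-induced TDP-43 yeast, OD600=0.02, compound pinned; 24 hr, 30 deg C; BacTiter-Glo luminescence for growth. Inhibitors of TDP-43 toxicity read as activators.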
An asterisk follows results filed as active; i = inactive; ? = inconclusive; · = no result shown; ! = a repeat was not active; [ ] = another dose, or the depositor's remark. The call rests on the fitted dose curve; in most records, active means well fitted curve in the direction sought with a large enough effect; inconclusive means small, poorly fitted or top-dose-only effect, or another doubt; inactive means no such curve, though single readings can be large; an effect the other way counts as inactive or inconclusive. Potency means the concentration at half of the fitted maximal effect.

SMILES	Abeta yeast res	FUS yeast rescue	aSyn rescue	TDP-43 yeast inh
O=C(c1cc(Cl)cc(Cl)c1)N1CC[C@H]2[C@H](CCCN2Cc2cc(F)cc(F)c2)C1	·	i	·	·
Cc1ccc(NS(=O)(=O)c2ccc(-c3cc(C)no3)cc2)c(Br)c1	i	i	·	22.4µM*
COc1ccc(C(C)(C)C)cc1NC(=O)COC(=O)c1ccc([N+](=O)[O-])o1	i	i	-73.4%	-93.2%
OCC[C@H]1NCc2cc(CO)cc(-c3ccccc3)c21	i	i	-3.9%	-10.7%
O=C(CCC(=O)OCc1ccc(Br)cc1)Nc1ccccc1	i	i	3.5%	7.08µM*
CC(=O)Nn1cnc2c(c1=O)C1(CCCC1)Cc1ccccc1-2	i	i	-1.1%	2.1%
CC1CC(C)CN(C(=O)CSCC(=O)Nc2nc(-c3cccs3)cs2)C1 (centres undefined)	i	i	-7.0%	0.0%
O=C(COC(=O)C1CCCC1)Nc1ncc(Cl)cc1Cl	i	i	-2.2%	13.2%
COc1ccc(N(CC(=O)Nc2cc(C)on2)S(=O)(=O)c2cc(C)ccc2C)cc1	i	31.6µM*	15.4%	?
O=C1CC(Sc2nnc(-c3ccccc3O)o2)C(=O)N1c1ccccc1 (centres undefined)	i	?	?	?
COc1ccc(-c2nc3ccc(C)cn3c2CC(C)(C)C)cc1OC	i	i	-0.9%	17.8%
CCOc1ccc(CCNC(=O)Cc2ccc(NC(=O)N3CCSc4ncccc43)cc2)cc1	i	i	·	1.7%
COc1ccc(-n2cc(-c3ccccc3)c3c(NC4CCCC4)ncnc32)cc1	i	i	·	22.4µM*
COc1ccc(-c2csc(Nc3ncccc3C)n2)cc1OC	i	i	-29.8%	14.1µM*
O=C(c1ccc2nc[nH]c2c1)N1CCN(c2cccc(C(F)(F)F)c2)CC1	i	i	0.0%	9.5%
O=C(O)c1ccc(N/N=C/c2cn(Cc3ccc(F)cc3)c3ccccc23)cc1	i	i	-15.0%	?
C=CCOc1c(Cl)cc(/C=N/O)cc1OC	i	i	-6.1%	-3.7%
O=C(NCCc1csc(-c2ccc(F)cc2)n1)c1ccc(Br)o1	i	i	·	?
O=CN1Cc2ccccc2-c2ccccc2C1	i	i	18.1%	12.6µM*
CC(=O)Oc1ccc(CN2C(=O)C(CCc3ccccc3)ON=C2c2cnccn2)cc1 (centres undefined)	i	i	16.6%	14.1µM*
O=C(Cc1c(Cl)cccc1Cl)OCC(=O)N1CCc2ccccc2C1	i	·	4.8%	19.2%
CCCCC(=O)Nc1ncc([N+](=O)[O-])s1	i	i	0.4%	15.8µM*
CS(=O)(=O)c1ccc(C2=C(c3ccccc3)C(=O)OC2)cc1	i	i	-6.5%	23.1%
O=S(=O)(c1ccc(Cl)s1)N1CCC(c2cn3ccccc3n2)CC1	·	i	·	·
O=C(CSCC(=O)N1CCCCC1)Nc1nc(-c2ccc(Cl)s2)cs1	i	i	-11.7%	20µM*
SMILES	Abeta yeast res	FUS yeast rescue	aSyn rescue	TDP-43 yeast inh
O=C(NCCc1csc2nc(-c3ccccc3F)nn12)c1ccccc1C(F)(F)F	i	i	·	17.8µM*
CCCNC(=O)c1csc(Nc2cccc3ccccc23)n1	i	i	-33.8%	31.6µM*
O=C(CCc1ccccc1)NC(=S)Nc1ccccc1[N+](=O)[O-]	?	i	7.2%	12.6µM*
COc1cccc([C@@H]2Nc3ccc(C(=O)O)cc3[C@@H]3C=CC[C@@H]32)c1OC	i	?	·	17.8µM*
CC(C)c1ccc2oc(=O)cc(CN3CCN(c4ccc(F)cc4)CC3)c2c1	i	i	7.5%	14.1µM*
O=C(COC(=O)c1c(Cl)cccc1Cl)Nc1ccccc1Br	i	·	3.2%	14.1µM*
Cc1ccc(N2CCN(C(=O)c3ccc4c(Cl)c5c(nc4c3)CCCC5)CC2)c(C)c1	i	i	·	21.6%
CCN(Cc1ccc(Cl)s1)C(=O)c1cccc(OCc2c(C)noc2C)c1	i	·	-1.3%	35.5µM*
CC(=O)Nc1cccc(Oc2nc(NC(C)C)nc3cc(-c4ccccc4)sc23)c1	i	?	0.8%	25.1µM*
Cc1c(Cl)cccc1N1CC(c2nc3ccccc3n2Cc2ccccc2F)CC1=O (centres undefined)	i	i	·	25.1µM*
S=C(NCCSCc1ccccc1Cl)Nc1ccccc1	i	i	16.9%	12.6µM*
Cc1cc(NC(=O)COC(=O)c2ccc(Cl)cc2)no1	i	i	3.5%	18.1%
CNC(=S)N/N=C/c1cc(C)ccc1C	?	i	5.1%	11.6%
Cc1ccc(S(=O)(=O)c2c(N)n(/N=C/c3ccco3)c3nc4ccccc4nc23)cc1	i	i	1.3%	14.1µM*
CCCSc1nnc(NC(=O)c2sc3nc(-c4cccs4)ccc3c2N)s1	i	12.6µM*	1.6%	-8.5%
COCCNC(=O)CSc1nc2cc3c(cc2c(=O)n1CCCCCC(=O)NCCc1ccc(OC)c(OC)c1)OCO3	i	i	·	13.4%
COc1ccc(CCSc2n[nH]c(C(C)C)n2)cc1	·	·	-3.8%	·
O=C(CSCc1cccc(Br)c1)N/N=C/c1ccc2c(c1)OCO2	?	i	1.5%	?
COc1ccc(-c2csc(-c3cccnc3)n2)cc1C	i	i	14.8%	15.8µM*
Cc1ccc(OCc2occc2C(=O)O)cc1	i	i	4.9%	14.1µM*
O=C(Nc1nnc(S(=O)(=O)N2CCN(c3ccc(F)cc3)CC2)s1)c1ccccc1	i	i	20.8%	5.8%
CCOC(=O)C1=C(C)N=c2s/c(=C\c3ccc(OCC(=O)O)c(OC)c3)c(=O)n2C1c1ccc(OC)cc1 (centres undefined)	i	35.5µM*	0.7%	7.9%
COc1ccc(CCNc2ncnc3c2c(-c2ccccc2)cn3-c2ccc(F)cc2)cc1OC	i	?	·	?
O=C(c1ccccc1F)N1CCN(c2cccc(C(F)(F)F)c2)CC1	i	i	6.0%	?
O=C(Oc1cccc2cccnc12)c1ccco1	i	i	-1.2%	-78.7%
COCc1cc(=O)[nH]c(SCCS(=O)(=O)c2ccc(C)cc2)n1	i	i	-3.1%	-1.9%
Cc1[nH]n(C(N)=S)c(=O)c1N=Nc1ccc(S(=O)(=O)N2CCCCCC2)cc1	i	i	1.9%	3.98µM*
CCCc1ncc(C(O)c2ccccc2OC)n1C (centres undefined)	i	i	-1.1%	-20.8%
COc1ccc(CNC(=O)CCS(=O)(=O)c2ccc3c(c2)NC(=O)CS3)cc1	i	i	-3.1%	1.7%
Clc1ccccc1N=C1NN=C(c2cccs2)CS1	i	i	7.5%	11.2µM*
